# High-throughput results (PubChem)
# EP2 modulator: modulators of human EP2 prostaglandin E2 receptor; P43116; EP2-expressing cells, cAMP HTRF FRET, PGE2 co-stimulation; induction, % at 25 µM; 260,000 compounds, 0.83% hits; AID 940;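 active means compounds whose cAMP rise, as percent of the full-agonist control response, exceeds 60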;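 further: rat C6 glioma line stably carrying human EP2 under a CMV promoter; the protocol text gives 20 µM as final concentration; 100% = response of wells given 1 µM PGE2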
# CHT allo act: allosterically activates the human high affinity choline transporter; Q9GZV3; CHT-expressing cells, membrane potential dye, choline EC20; active compounds read high; LV-AA mutant CHT in HEK293 cells; B-score at 10 µM; 310,000 compounds, 0.49% hits;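 active means initial fluorescence not abnormally high and integrated response B-score, plate-corrected, over 3 SD above library mean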
# Target sequence (Q9GZV3 whole entry, looked up): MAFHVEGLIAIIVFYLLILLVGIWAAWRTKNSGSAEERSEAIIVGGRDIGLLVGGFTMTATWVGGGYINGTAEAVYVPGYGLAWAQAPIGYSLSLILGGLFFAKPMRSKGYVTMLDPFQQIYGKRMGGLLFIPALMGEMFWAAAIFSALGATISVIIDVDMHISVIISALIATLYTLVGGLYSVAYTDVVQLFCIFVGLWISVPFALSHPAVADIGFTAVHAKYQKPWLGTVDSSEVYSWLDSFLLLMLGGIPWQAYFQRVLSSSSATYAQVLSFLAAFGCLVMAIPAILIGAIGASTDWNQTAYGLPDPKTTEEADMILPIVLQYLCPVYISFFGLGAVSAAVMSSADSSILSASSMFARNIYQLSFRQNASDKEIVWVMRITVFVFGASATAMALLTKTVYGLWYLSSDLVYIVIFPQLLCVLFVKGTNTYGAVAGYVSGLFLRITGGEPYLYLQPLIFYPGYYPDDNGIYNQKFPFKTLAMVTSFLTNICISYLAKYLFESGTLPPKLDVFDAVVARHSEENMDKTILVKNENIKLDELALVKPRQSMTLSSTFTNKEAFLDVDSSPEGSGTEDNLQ
# EP2 antag: blocks the human prostaglandin E2 receptor EP2; AID 1422; inhibition, % at 25 µM; C6 glioma cells expressing human EP2, cAMP TR-FRET; cells stimulated with saturating PGE2; 260,000 compounds, 0.52% hits;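 active means percent inhibition above 40 after rounding to a whole number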;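 further: rat C6 glioma host cells with rolipram phosphodiesterase inhibitor present; the protocol text gives 20 µM as final concentration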
# CHT block: inhibits the human high affinity choline transporter; Q9GZV3; CHT-expressing cells, membrane potential dye, choline response; active compounds read low; B-score at 10 µM; 310,000 compounds, 0.86% hits; AID 488975;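 active means B-score over 3 SD under the library average, and starting fluorescence ratio not unusually high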;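 further: choline stimulus applied at its EC90 after an EC20 pre-addition; B-score computed on integrated fluorescence ratio after choline addition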
# Active calls of the source: *; i = inactive; . = no result shown; ! = a repeat was not active. In the library only some 2% were active in any assay of this set; here they are far more common.
SMILES,EP2 modulator,CHT allo act,EP2 antag,CHT block
COc1ccc([C@@H](C)NC(=O)CCc2nnc(-c3cc(C)on3)o2)cc1,17,i,4,i
O=C(Nc1ccccc1)c1cc2n(n1)C(C(F)(F)F)CC(c1ccco1)N2 (stereo unspecified),-68,.,7,.
CCCOc1cccc(C2C(C(=O)c3ccco3)=C(O)C(=O)N2Cc2ccncc2)c1 (stereo unspecified),-2,.,12,.
CCOC(=O)c1ccc(NC(=O)c2ccccc2[N+](=O)[O-])cc1,-20,i,1,i
CC(C)n1cnc2c(Nc3ccc(F)c(Cl)c3)nc(NCCO)nc21,.,i,.,-5.4*
CCOc1cc(/C=C2\CN(CC)C/C(=C\c3ccc(O)c(OCC)c3)C2=O)ccc1O,.,i,.,i
Cc1cccc(OCc2nnc(SCC(=O)NC3CCCCC3)n2C)c1C,7,.,9,.
Cn1c(=O)c2c(nc(SCc3ccccc3)n2Cc2ccc(Cl)cc2)n(C)c1=O,59,i,5,i
Cn1c(=O)[nH]c(=O)c2c1nc(NC1CCCCC1)n2Cc1ccccc1,61*,i,9,i
O=[N+]([O-])c1ccc(NC(=S)NCCc2ccc(Cl)cc2)cc1,-18,i,74*,i
COc1cc(CC(=O)Nc2ccc(Cl)c(C(F)(F)F)c2)cc(OC)c1OC,-12,i,10,i
Cc1ccc2nc(-c3ccccc3)c(-c3ccccc3)nc2c1,61*,i,8,i
CCc1ccc2[nH]c(=O)c(C(c3nnnn3C(C)(C)C)N(Cc3ccco3)CC3CCCO3)cc2c1 (stereo unspecified),66*,.,10,.
CCn1nc(C)cc1C(=O)Sc1ccc(C)cc1,-35,i,5,i
COc1ccc(Nc2nc(-c3sc(NC(C)=O)nc3C)cs2)cc1,-7,i,.,-5.1*
O=C1/C(=C/c2cccc3ccccc23)CCCc2ccccc21,61*,i,.,i
O=C(/C=C/Nc1ccc(Oc2ccccc2Cl)cc1)c1ccco1,-24,i,5,i
O=C1c2ccccc2N[C@H](c2cc(Cl)cc(Cl)c2O)N1CCc1ccccn1,8,.,55*,.
Cn1c2ccccc2c2nnc(SCC(=O)Nc3ccccc3)nc21,-29,.,9,.
OCCCCCNc1ncnc2ccccc12,-42,i,9,i
COc1ccc2cc(CN(Cc3cccs3)C(c3nnnn3C3CCCC3)C(C)C)c(=O)[nH]c2c1 (stereo unspecified),69*,.,8,.
O=C(NNc1ccc([N+](=O)[O-])cc1)c1ccco1,.,i,.,i
COc1ccc(CNC(=O)CN2C(=O)[C@@H]3CCCN3C(=O)c3ccccc32)cc1,-14,.,-1,.
CCCc1cc(C(=O)OC)c(NC(=O)OCC)s1,63*,i,1,i
O=C1C=CC(=O)N1c1ccc(OC(F)F)cc1,-62,i,109*,i
SMILES,EP2 modulator,CHT allo act,EP2 antag,CHT block
CCN(CC)C(=S)SSC(=S)N(CC)CC,-36,i,60*!,i
CCNC(=O)C(C)Sc1ccc(Cl)cc1 (stereo unspecified),0,i,3,i
Cc1sc2nc(C)n3c(=O)n(CC(=O)N4CCCCC4)nc3c2c1C,-24,.,8,.
CCc1ccc(-c2csc3ncn(CC(=O)OC)c(=O)c23)cc1,-2,.,8,.
O=C(O)c1cc2c(cc1S(=O)(=O)O)[C@@H]1[C@@H]([C@H]3[C@H]2[C@]2(Cl)C(Cl)=C(Cl)[C@@]3(Cl)C2(Cl)Cl)[C@]2(Cl)C(Cl)=C(Cl)[C@@]1(Cl)C2(Cl)Cl,73*,.,45*,.
CCc1cc2ccc(OC)cc2nc1SCC(=O)NCCc1ccc(OC)c(OC)c1,74*,.,15,.
COc1ccc(C(NC(=O)CCC2CCCC2)c2nccn2C)cc1OC (stereo unspecified),-32,.,5,.
Cn1c(C(=O)NCCC2=CCCCC2)cc2c(=O)n3ccccc3nc21,63*,i,12,i
CC1(C)CC(=O)C=C(Nc2ccc(Cl)cc2)C1,.,i,.,i
O=C(O)CCC(O)=C1S(=O)(=O)OCCOS1(=O)=O,29,.,43*,.
CCC(c1nnnn1C1CCCC1)N(Cc1ccco1)Cc1cc2cccc(C)c2[nH]c1=O (stereo unspecified),64*,.,7,.
CCOc1cc(/C=N/NC(N)=S)cc(Br)c1OCc1ccccc1C,63*,i,8,i
Cc1ccc(C(c2nnnn2C(C)(C)C)N2CCN(C3CCCC3)CC2)cc1 (stereo unspecified),20,i,10,i
C=CCC1N(c2ccccc2)C(=O)C2C(C(=O)O)C3C=CC21O3 (stereo unspecified),-6,.,7,.
